This is an account of results in PubChem BioAssay (NCI).

Values joined by “and” are separate entries in the source; they are usually repeats but may differ in a detail not shown here. Identical values can stand only once. The panel holds about 83,000 compounds, 20% with a hit somewhere; the sample as a whole holds those more often.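 In brief: 96-well plates, 48 h treatment, single concentration, percent growth endpoint.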 A number with no mark means an inactive call. Active and inactive are the calls of the source. The calls were made as follows: active = growth percent below 10; inactive = the rest.

For the assay, the system named is MDA-MB-468 breast. Put plainly: NCI-60 one-dose screen, 48 h (100 = growth as untreated, 0 = no growth, -100 = all killed). As to conditions: 10 µM unless noted.
Consider `COc1ccc2c(c1)CCCC21C(=O)Nc2ccccc21` (stereo not given), for which the growth is 103%.
The same measure for `COC(=O)c1cccc(NC2=CC(=O)C(C)=C(C)C2=O)c1`: 65.9%; for `O=c1[nH]nc(-c2ccc(Br)cc2)cc1Cc1ccc(O)cc1`: 107%; for `COc1cc(N)c2ncccc2c1SC`: 107%.
The same measure for `O=C(CN1N=C(c2ccc(F)cc2)CCC1=O)Nc1nc2ccccc2s1`: 97.7%.
As for `COCCNC1=C(Cl)C(=O)c2ccccc2C1=O`, the growth was 76.8%.
The same measure for `COc1ccc(-c2c3c(N)nc(-c4ccncc4)nc3nc3c2c(C)nn3-c2ccccc2)cc1`: 72.7%; for `CC(CN=Cc1ccccc1O)N=Cc1ccccc1O` (stereo not given): 115% and 98%; for `Cc1ccc(S(=O)(=O)Nc2cccc(Cn3c(=O)[nH]c4ccc(Oc5ncccn5)cc4c3=O)c2)cc1`: 39.6%.
The same measure for `COc1cccc(N=CNc2cccc(OC)c2)c1`: 107%; for `CCOC(=O)c1cc2c(n1Cc1cccc(OC)c1)-c1oncc1CCC2`: 11.9%; for `COc1ccc(-c2csc(NC(=O)CSc3nc(C)cc(=O)[nH]3)n2)cc1`: 118%.
Under `c1ccc2c(c1)Nc1cc3ccccc3cc1N2` stands 40.3%; under `O=C1c2cc(Cl)ccc2S(=O)(=O)c2c(NCCCNCCO)nc3ccccc3c21`, -14.1% (active); under `Cn1c2ccccc2c2c3[nH][nH]c(=O)c3c3c4ccccc4[nH]c3c21`, 49.5%.
In the case of `O=C1c2cccc3c(-c4ccc5c(c4)ncn5C4CCCCC4)ccc(c23)C(=O)N1c1nc2ccccc2s1`, the growth is 92%.
Under `C=CC(=O)N1CCN(c2cccc(Oc3nccc(Nc4nnc(-c5ccc(Br)cc5)s4)n3)c2)CC1` stands 84.4%.
The same measure for `CCCCn1c(=O)c(/C=C/C(=O)/C=C/c2ccc(O)c(OC)c2)cc2ccc(Cl)cc21`: 15%.
As for `CC/C(C)=C(\C)C(=O)O`, the growth was 106%.
The same measure for `CC(=O)c1c(/C=C/c2ccc(C)cc2)c2ccccc2[nH]c1=O`: 110%.
Under `Cc1ccc2c(c1)C(=O)C(c1c(-c3[nH]c(=O)c4ccc(C)cc4c3O)c(O)c3ccccc3c1O)=NC2=O` stands -23.1% (active); under `C=C(C)[C@@H]1CC[C@]2(C(=O)OC)CC[C@]3(C)[C@H](CC[C@@H]4[C@@](C)(CCc5nn[nH]n5)[C@H](C(=C)C)CC[C@]43C)[C@@H]12`, -7.51% [100 µM] (active); under `NN1C(=O)CSC1=S`, 119%.
Under `CCOC(=O)c1cnc2ccc(OC)cc2c1Nc1cccc(S(=O)(=O)NC)c1` stands 113%; under `C[C@@H](Nc1ncnc2ccc(-c3cnc(Cl)c(NS(C)(=O)=O)c3)cc12)c1ccccc1`, 30.8%; under `O=S(=O)(NCCCNc1nccc(-c2c(-c3ccc(F)c(O)c3)nc3sccn23)n1)c1ccccc1`, 82.4%.
Consider `CC(=O)Oc1ccc(C)cc1C`, for which the growth was 112%.
The same measure for `O=C(NC1CCN(Cc2ccccc2)CC1)c1cc(-c2ccncc2)nc2ccc(Cl)cc12`: 12.8%; for `CCOC(=O)c1c(C)nc2c(c1N)/C(=C/c1ccc(OC)cc1)C(=O)N2Cc1ccc(F)cc1`: -16.4% (active).
For `CCN(CC)CCCNc1nc(C)cc(Nc2ccc3nc(C)cc(N)c3c2)n1`, the growth was 117%.
Under `NC(=O)c1cc(I)ccc1NC(=O)COc1ccc(Cl)cc1Cl` stands 71.7%; under `CC(=O)n1cc(/C=C2\N=C(c3ccc(Cl)cc3)N(c3ccc(S(=O)(=O)Nc4nccs4)cc3)C2=O)c2ccccc21`, 96.1%.
The same measure for `ClC/C=C/CSc1ncnc2nc[nH]c12`: 103% and 127%; for `O=C(N/N=C/c1c(Cl)cccc1Cl)c1cccnc1Nc1cccc(C(F)(F)F)c1`: 26.6%; for `COc1cc2c(c(OC)c1OC)C(=O)CC(c1cccc(C(=O)Nc3ccc(C#N)cc3)c1)O2` (stereo not given): 58.9%.
The same measure for `COc1ccc(/C=C/C(=O)/C=C/c2cc3ccc(Cl)cc3[nH]c2=O)cc1`: 87.2%; for `CC1(C)CC[C@]2(CO)CC[C@]3(C)[C@H](CC[C@@H]4[C@@]5(C)CC[C@H](O)C(C)(C)[C@@H]5CC[C@]43C)[C@H]2[C@H]1O`: 101%; for `COc1cc(NCCCCC(C)N)c2nccc(C)c2c1` (stereo not given): 10.6%.
Consider `CN1C(=O)N(C)C2C1NN=c1s/c(=C\c3ccc(C(F)(F)F)cc3)c(=O)n12` (stereo not given), for which the growth is -2.71% (active).
The same measure for `CCN(CC)c1ccc(CNc2ccnc3ccccc23)cc1`: 1.4% (active).
